From PubChem BioAssay (NCI)
Compounds without any hit were thinned out: in the full panel of roughly 79,000, 15% have a hit. Activity calls are given as the source filed them. No stated cut-off is given here; in the data, active means growth inhibition above about 70%; inactive means the rest.

Key:
[1] = NCI Yeast Anticancer Drug Screen. Data for the rad52 strain (AID 147);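 further: 0% = growth of vehicle-treated control cultures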; conditions: S. cerevisiae rad52 mutant growth inhibition, hits give high values
How it was run: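 Read-out: growth inhibition versus vehicle-treated controls. Cells were a DNA repair-deficient yeast strain treated with compounds.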

[2] = NCI Yeast Anticancer Drug Screen. Data for the wt1 strain (AID 149);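 further: 0% = growth of vehicle-treated wt1 cultures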; conditions: S. cerevisiae wt1 strain (SPY 50644) growth inhibition, hits give high values
How it was run: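 Growth inhibition read against vehicle controls after compound exposure of the wt1 yeast strain.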

[3] = NCI Yeast Anticancer Drug Screen. Data for the mgt1 strain (AID 153); conditions: S. cerevisiae mgt1 mutant growth inhibition, hits give high values
How it was run: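 mgt1 yeast grown with test compound; read-out is growth inhibition versus vehicle-treated cultures.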

[4] = NCI Yeast Anticancer Drug Screen. Data for the rad50 strain (AID 155);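 further: 0% = growth of vehicle-only cultures of the same strain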; conditions: S. cerevisiae rad50 strain growth inhibition, hits give high values
How it was run: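 Readout: growth inhibition relative to vehicle-treated cultures. Compound exposure was carried out in a genetically defined yeast strain deficient in DNA damage repair.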

[5] = NCI Yeast Anticancer Drug Screen. Data for the mec2-1 strain (AID 157); conditions: S. cerevisiae mec2-1 strain, hits give high values
How it was run: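 Yeast mec2-1 mutant treated with compound. Readout: growth inhibition vs vehicle controls.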

[6] = NCI Yeast Anticancer Drug Screen. Data for the rad14 strain (AID 159);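 further: 0% = growth of vehicle-treated control cultures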; conditions: S. cerevisiae rad14 strain growth inhibition, hits give high values
How it was run: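 Growth inhibition vs vehicle controls; genetically altered yeast strain (DNA damage repair defect) treated with test compounds.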

[7] = NCI Yeast Anticancer Drug Screen. Data for the sgs1 mgt1 strain (AID 161);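 further: 0% = growth of cultures given vehicle only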; conditions: S. cerevisiae sgs1 mgt1 strain, hits give high values
How it was run: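 Genetically altered yeast, compound exposure, growth inhibition relative to vehicle.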

[8] = NCI Yeast Anticancer Drug Screen. Data for the CLN2oe strain (AID 163);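 further: 0% = growth of vehicle-only control cultures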; conditions: S. cerevisiae CLN2oe strain, hits give high values
How it was run: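 Read-out: yeast growth inhibition, expressed relative to vehicle-only controls. The strain bears an engineered cell-cycle alteration.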

[9] = NCI Yeast Anticancer Drug Screen. Data for the cln2 rad14 strain (AID 165);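 further: 0% = growth equal to vehicle treated cultures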; conditions: S. cerevisiae cln2 rad14 strain, hits give high values
How it was run: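 cln2 rad14 yeast strain; compound exposure; growth inhibition read vs vehicle controls.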

[10] = NCI Yeast Anticancer Drug Screen. Data for the bub3 strain (AID 167); conditions: S. cerevisiae bub3 mutant strain, hits give high values
How it was run: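 Readout: yeast growth inhibition, expressed relative to vehicle-only wells. The test organism is a mutant strain from a panel with lesions in DNA repair or checkpoint genes.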

[11] = NCI Yeast Anticancer Drug Screen. Data for the wt2 strain (AID 169);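 further: 0% = growth of vehicle-treated yeast cultures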; conditions: S. cerevisiae wt2 strain growth inhibition, hits give high values
How it was run: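 Read-out: growth inhibition versus vehicle-treated control cultures after compound exposure of the yeast strain.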

[12] = NCI Yeast Anticancer Drug Screen. Data for the mlh1 strain (AID 171);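 further: 0% = growth of vehicle-treated control cultures of the same strain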; conditions: S. cerevisiae mlh1 strain growth inhibition, hits give high values
How it was run: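 Read-out: growth inhibition versus vehicle controls. Strain: engineered yeast with a defined DNA repair or cell cycle defect, compound-treated.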

[13] = NCI Yeast Anticancer Drug Screen. Data for the sgs1 strain (AID 173);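 further: 0% = growth of vehicle-only control cultures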; conditions: S. cerevisiae sgs1 mutant, hits give high values
How it was run: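 Read-out: yeast growth inhibition relative to vehicle controls, following compound exposure of a strain with a defined DNA repair/cell cycle alteration.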

[14] = NCI Yeast Anticancer Drug Screen. Data for the mlh1 rad18 strain (AID 175); conditions: S. cerevisiae mlh1 rad18 strain growth inhibition, hits give high values
How it was run: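 Yeast w/ defined DNA-repair lesions; compound exposure; growth vs vehicle controls → % inhibition.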

[15] = NCI Yeast Anticancer Drug Screen. Data for the rad18 strain (AID 177); conditions: S. cerevisiae rad18 mutant growth inhibition, hits give high values
How it was run: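 Readout: growth inhibition vs vehicle controls. Cells: genetically altered yeast strain, DNA repair defect.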

[16] = at 5.0 µM (retest, dose inferred, filed as 0.5)
[17] = at 50.0 µM (retest, dose inferred, filed as 5.0)

Measured: growth inhibition

O=C(Oc1ccc([N+](=O)[O-])cc1)c1ccc([N+](=O)[O-])cc1
inactive: [1]; at 1.2 µM 7% | [1]; at 3.7 µM 7% | [1]; at 11.0 µM 1% | [1]; at 33.0 µM 19% | [1]; at 100.0 µM 26% | [2]; at 1.2 µM 1% | [2]; at 3.7 µM 0% | [2]; at 11.0 µM 3% | [2]; at 33.0 µM -1% | [2]; at 100.0 µM 11% | [3]; at 1.2 µM 0% | [3]; at 3.7 µM 1% | [3]; at 11.0 µM 2% | [3]; at 33.0 µM 9% | [3]; at 100.0 µM 13% | [4]; at 1.2 µM 9% | [4]; at 3.7 µM 6% | [4]; [16] 45% | [4]; at 11.0 µM 5% | [4]; at 33.0 µM 40% | [4]; at 50.0 µM 50.8% | [4]; at 100.0 µM 62% | [5]; at 1.2 µM 1% | [5]; at 3.7 µM 2% | [5]; [16] 25% | [5]; at 11.0 µM 2% | [5]; at 33.0 µM 7% | [5]; [17] 33% | [5]; at 50.0 µM 53.7% | [5]; at 100.0 µM 10% | [6]; at 1.2 µM 7% | [6]; at 3.7 µM 5% | [6]; at 11.0 µM 3% | [6]; at 33.0 µM 19% | [6]; at 100.0 µM 41% | [7]; [16] 61% | [7]; at 50.0 µM 68.5% | [8]; at 1.2 µM 1% | [8]; at 3.7 µM 2% | [8]; at 11.0 µM 2% | [8]; at 33.0 µM 10% | [8]; at 100.0 µM 10% | [9]; [16] 18% | [9]; [17] 28% | [9]; at 50.0 µM 31.1% | [10]; at 1.2 µM 3% | [10]; at 3.7 µM 4% | [10]; at 11.0 µM 4% | [10]; at 33.0 µM 12% | [10]; at 100.0 µM 15% | [11]; at 1.2 µM -7% | [11]; at 3.7 µM -5% | [11]; at 11.0 µM -8% | [11]; at 33.0 µM -8% | [11]; at 100.0 µM -5% | [12]; at 1.2 µM 3% | [12]; at 3.7 µM 2% | [12]; at 11.0 µM 2% | [12]; at 33.0 µM 17% | [12]; at 100.0 µM 35% | [13]; at 1.2 µM -4% | [13]; at 3.7 µM -18% | [13]; at 11.0 µM -22% | [13]; at 33.0 µM 7% | [13]; at 100.0 µM 43% | [14]; [16] 67% | [15]; at 1.2 µM 4% | [15]; at 3.7 µM 7% | [15]; at 11.0 µM 5% | [15]; at 33.0 µM 22% | [15]; at 100.0 µM 45%
active: [4]; [17] 82% | [7]; [17] 86% | [10]; [16] 76% | [10]; [17] 88% | [10]; at 50.0 µM 85% | [14]; [17] 83% | [14]; at 50.0 µM 86.2%
